# Measured values reported in PubChem BioAssay (NCATS).
# “And” between values parts separate entries of the source, which are not always exact repeats. Equal values may be shown once. Inconclusive results are not listed. Entries that show only a call come without a potency. Unmarked numbers belong to inactive results. The source made the active and inactive calls. The call rests on the fitted dose curve; in most records, active means well fitted inhibition curve with a large enough effect; inconclusive means small, poorly fitted or top-dose-only effect; inactive means flat fitted curve, though single readings scatter.
# Legend:
# [1] = tested on: CRL-7250; assay: Cytotoxic Profiling of Annotated Libraries Using Quantitative High-Throughput Screening (AID 1296008); conditions: Five cell lines viability, CellTiter-Glo ATP luminescence, 48-72 h; max response: stronger effect = lower value
# In short: (§1)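 Compounds were pin-transferred onto cells and incubated 48 or 72 hr at 37 degree Celsius, 95% humidity. CellTiter-Glo was added, plates sat 10 min at room temperature, then ATP-coupled luminescence was imaged as the viability read-out.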
# [2] = tested on: HEK293; assay: as above; conditions: Five cell lines viability, CellTiter-Glo ATP luminescence, 48-72 h; max response: stronger effect = lower value
# In short: as §1
# [3] = tested on: HaCat; assay: as above; conditions: Five cell lines viability, CellTiter-Glo ATP luminescence, 48-72 h; max response: stronger effect = lower value
# In short: as §1
# [4] = tested on: KB-3-1; assay: as above; conditions: Five cell lines viability, CellTiter-Glo ATP luminescence, 48-72 h; max response: stronger effect = lower value
# In short: as §1
# [5] = tested on: NIH3T3; assay: as above; conditions: Five cell lines viability, CellTiter-Glo ATP luminescence, 48-72 h; max response: stronger effect = lower value
# In short: as §1
# [6] = tested on: MCC-13; assay: qHTS assay to identify novel small-molecules to repurpose for Merkel cell carcinoma treatment (AID 1296009); conditions: MCC and control cell lines, CellTiter-Glo viability, 72 h; series mostly up to 46 µM
# In short: (§2)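 qHTS format: cells treated with library compounds in DMSO across 8 (NPC) or 11 (MIPE) concentrations. Readout after 72 hr at 37 degree celsius was CellTiter-Glo luminescence.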
# [7] = tested on: MCC-26; assay: as above; conditions: MCC and control cell lines, CellTiter-Glo viability, 72 h; series mostly up to 46 µM
# In short: as §2
# [8] = tested on: P93_24; assay: qHTS profiling for inhibitors of Plasmodium falciparum proliferation (AID 504749); further: potency means the concentration at half of the fitted maximal effect; conditions: P. falciparum in erythrocytes, SYBR Green DNA, 72 h; series mostly up to 28.7 µM
# In short: (§3)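 Parasite proliferation within erythrocytes, 72 h exposure. Endpoint: SYBR Green I fluorescence after overnight lysis at room temperature. Controls: 0.29 uM artemisinin, DMSO.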
# [9] = tested on: P94_40; assay: as above; conditions: P. falciparum in erythrocytes, SYBR Green DNA, 72 h; series mostly up to 28.7 µM
# In short: as §3
# [10] = tested on: PAD; assay: as above; conditions: P. falciparum in erythrocytes, SYBR Green DNA, 72 h; series mostly up to 28.7 µM
# In short: as §3
# [11] = tested on: PC15; assay: as above; conditions: P. falciparum in erythrocytes, SYBR Green DNA, 72 h; series mostly up to 28.7 µM
# In short: as §3
# [12] = tested on: PC49; assay: as above; conditions: P. falciparum in erythrocytes, SYBR Green DNA, 72 h; series mostly up to 28.7 µM
# In short: as §3
# [13] = tested on: SC27B; assay: as above; conditions: P. falciparum in erythrocytes, SYBR Green DNA, 72 h; series mostly up to 28.7 µM
# In short: as §3
# [14] = tested on: TAB109; assay: as above; conditions: P. falciparum in erythrocytes, SYBR Green DNA, 72 h; series mostly up to 28.7 µM
# In short: as §3
# [15] = tested on: TAB113; assay: as above; conditions: P. falciparum in erythrocytes, SYBR Green DNA, 72 h; series mostly up to 28.7 µM
# In short: as §3
# [16] = tested on: TAB165; assay: as above; conditions: P. falciparum in erythrocytes, SYBR Green DNA, 72 h; series mostly up to 28.7 µM
# In short: as §3
# [17] = tested on: W2; assay: as above; conditions: P. falciparum in erythrocytes, SYBR Green DNA, 72 h; series mostly up to 28.7 µM
# In short: as §3
# [18] = tested on: HACAT; assay: qHTS assay to identify novel small-molecules to repurpose for Merkel cell carcinoma treatment (AID 1296009); conditions: MCC and control cell lines, CellTiter-Glo viability, 72 h; at 44.8 µM (top of the series) unless noted
# In short: as §2
# [19] = tested on: PC26; assay: qHTS profiling for inhibitors of Plasmodium falciparum proliferation (AID 504749); further: potency means the concentration at half of the fitted maximal effect; conditions: P. falciparum in erythrocytes, SYBR Green DNA, 72 h; series mostly up to 28.7 µM
# In short: as §3
# [20] = tested on: HEK293T; assay: qHTS assay to identify novel small-molecules to repurpose for Merkel cell carcinoma treatment (AID 1296009); conditions: MCC and control cell lines, CellTiter-Glo viability, 72 h; at 44.8 µM (top of the series) unless noted
# In short: as §2
# Further: nearly all actives have a fitted effect of over 60% in size.
smiles,measurement,setting,value
CC(C)C1CCC(C(=O)N[C@H](Cc2ccccc2)C(=O)O)CC1 (stereo partly drawn),max response,[1],-2.02% and -1.93%
same,max response,[2],-0.795% and -11.5%
same,max response,[3],-8.21% and -7.47%
same,max response,[4],4.69% and 4.96%
same,max response,[5],0.816% and -0.595%
same,Potency,[6],inactive
same,Potency,[7],inactive
COc1cc(NS(=O)(=O)c2ccc(N)cc2)nc(OC)n1,Potency,[8],inactive
same,Potency,[9],inactive
same,Potency,[10],inactive
same,Potency,[11],inactive
same,Potency,[12],inactive
same,Potency,[13],inactive
same,Potency,[14],inactive
same,Potency,[15],inactive
same,Potency,[16],inactive
same,Potency,[17],inactive
same,max response,[1],-1.11% and -2.3%
same,outcome,[3],inactive
same,max response,[4],3.08%
same,outcome,[4],inactive
same,max response,[5],-5.03% and -1.81%
same,outcome,[18],inactive
same,Potency,[6],inactive
same,Potency,[7],inactive
CC(N)C12CC3CC(CC(C3)C1)C2 (stereo not drawn),Potency,[10],inactive
same,Potency,[11],inactive
same,Potency,[19],inactive
same,Potency,[12],inactive
same,Potency,[17],6.75 µM (active)
same,max response,[1],1.82% and 3.28%
same,max response,[2],-21.7% and 2.38%
same,max response,[3],2.96% and 2.31%
same,max response,[4],16.9% and 3.92%
same,outcome,[5],inactive
same,Potency,[6],inactive
same,Potency,[7],inactive
NCCCC(O)(P(=O)(O)O)P(=O)(O)O,Potency,[8],inactive
same,Potency,[9],inactive
same,Potency,[10],inactive
same,Potency,[11],inactive
same,Potency,[19],inactive
same,Potency,[12],inactive
same,Potency,[13],inactive
same,Potency,[14],inactive
same,Potency,[15],inactive
same,Potency,[16],inactive
same,Potency,[17],inactive
same,outcome,[1],inactive
same,max response,[2],-8.5% and -22.9%
same,max response,[3],-6.79%
same,max response,[4],17.7% and -6.17%
same,max response,[5],0.802%
same,outcome,[5],inactive
same,Potency,[6],inactive
same,Potency,[7],inactive
CC(C)NCC(O)c1ccc(NS(C)(=O)=O)cc1 (stereo not drawn),Potency,[8],inactive
same,Potency,[9],inactive
same,Potency,[10],inactive
same,Potency,[11],inactive
same,Potency,[19],inactive
same,Potency,[12],inactive
same,Potency,[13],inactive
same,Potency,[14],inactive
same,Potency,[15],inactive
same,Potency,[16],inactive
same,Potency,[17],inactive
same,outcome,[1],inactive
same,max response,[2],0.785%
same,outcome,[3],inactive
same,max response,[4],2.03% and 6.79%
same,max response,[5],4.22%
same,outcome,[18],inactive
same,Potency,[6],inactive
same,Potency,[7],inactive
NC(=O)c1cccc(N)c1,max response,[1],-10%
same,max response,[2],-4.67%
same,max response,[3],-6.72%
same,outcome,[4],inactive
same,outcome,[5],inactive
same,Potency,[6],inactive
same,Potency,[7],inactive
CC(C)(C)NC(=O)[C@H]1CC[C@H]2[C@@H]3CC[C@H]4NC(=O)C=C[C@]4(C)[C@H]3CC[C@]12C,max response,[1],-15.1% and -1.46%
same,max response,[2],-5.16%
same,max response,[3],-13.8% and -8.14%
same,max response,[4],9.49% and 2.45%
same,max response,[5],2.59%
same,outcome,[5],inactive
same,Potency,[6],inactive
same,Potency,[7],inactive
CN(CCOc1ccc(CC2SC(=O)NC2=O)cc1)c1ccccn1 (stereo not drawn),Potency,[8],inactive
same,Potency,[9],inactive
same,Potency,[10],inactive
same,Potency,[11],inactive
same,Potency,[19],inactive
same,Potency,[12],inactive
same,Potency,[13],inactive
same,Potency,[14],inactive
same,Potency,[15],inactive
same,Potency,[16],inactive
same,Potency,[17],inactive
same,max response,[1],0.739%
same,outcome,[3],inactive
same,max response,[4],-1.01% and -2.41%
same,max response,[5],0.939%
same,outcome,[18],inactive
same,outcome,[20],inactive
same,Potency,[6],inactive
same,Potency,[7],inactive
CCn1cc(C(=O)O)c(=O)c2cc(F)c(N3CCNCC3)nc21,Potency,[9],inactive
same,Potency,[10],inactive
same,Potency,[11],inactive
same,Potency,[19],inactive
same,Potency,[12],inactive
same,Potency,[13],inactive
same,Potency,[15],inactive
same,max response,[1],-4.45% and -16.8%
same,max response,[3],-2.73%
same,outcome,[3],inactive
same,max response,[4],-1.65% and 0.264%
same,outcome,[5],inactive
same,outcome,[18],inactive
same,outcome,[20],inactive
same,Potency,[6],inactive
same,Potency,[7],inactive
O=C(O)c1cn(C2CC2)c2cc(N3CCNCC3)c(F)cc2c1=O,Potency,[10],inactive
same,Potency,[11],inactive
same,Potency,[12],inactive
same,Potency,[13],inactive
same,Potency,[14],2.24 µM (active)
same,Potency,[15],inactive
same,Potency,[17],4.55 µM (active)
same,max response,[1],-2.76% and -7.47%
same,outcome,[2],inactive
same,outcome,[3],inactive
same,max response,[4],-1.15%
same,outcome,[4],inactive
same,outcome,[5],inactive
same,outcome,[18],inactive
same,outcome,[20],inactive
same,Potency,[6],inactive
CNC1CCCN(c2c(F)cc3c(=O)c(C(=O)O)cn(C4CC4)c3c2OC)C1 (stereo not drawn),Potency,[8],inactive
same,Potency,[9],inactive
same,Potency,[10],inactive
same,Potency,[11],inactive
same,Potency,[19],inactive
same,Potency,[12],inactive
same,Potency,[13],inactive
same,Potency,[14],inactive
same,Potency,[15],inactive
same,Potency,[16],inactive
same,max response,[1],-2.7%
same,max response,[2],-0.681% and -8.47%
same,max response,[3],0.986% and -11%
same,outcome,[4],inactive
same,max response,[5],-6.02%
same,outcome,[5],inactive
same,Potency,[6],inactive
same,Potency,[7],inactive
CCOC(=O)c1ccc(C#Cc2ccc3c(c2)C(C)(C)CCS3)nc1,Potency,[8],inactive
same,Potency,[9],inactive
same,Potency,[10],inactive
same,Potency,[11],inactive
same,Potency,[12],inactive
same,Potency,[13],inactive
same,max response,[1],-0.581% and -12.4%
same,outcome,[3],inactive
same,max response,[4],5.71% and 0.466%
same,max response,[5],-3.55%
same,outcome,[5],inactive
same,outcome,[18],inactive
same,Potency,[6],inactive
same,Potency,[7],inactive
